The values that follow come from PubChem BioAssay AID493000 (Johns Hopkins Ion Channel Center, 2010).

The structures appear in SMILES notation. In all, about 1,900 compounds went through this assay and about 390 (21%) were called active. How the calls were made is not given here. The list is a sample of the results.

The experiment in a line: carbachol calcium response in non-induced M3R cells, confirmation, counter-screen for RGS4 inhibitor project, cell-based, HEK293 M3R (AID 493000).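 Further: RGS4 induction absent so cells express M3R without RGS4.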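 On activity (percent): higher means more calcium signal and flags a non-specific hit.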 The following applies: carbachol calcium Fluo-4, at 10 µM, submaximal (EC20) carbachol stimulus; hits give high values, buffer wells 0%, carbachol control wells 100%. (The purpose of a counterscreen is to sort out artefacts and off-target activity.)
As to `CCOC(=O)[C@@H]1[C@H]2COc3ccc(Br)cc3[C@H]2N2C(=O)N(c3ccc(Cl)cc3)C(=O)[C@@]12C`, the activity (percent) result is “inactive”. Turning to `O=C(Nc1ccccc1)OCc1cc(-c2ccc(Cl)cc2)on1`, the activity (percent) entry was “inactive”. `O=C(/C=C/c1ccc(Cl)c([N+](=O)[O-])c1)c1ccc(O)cc1`: the activity (percent) was 43.5% (active). As for `COc1cc(/C=C2/C(=O)ON=C2C)ccc1OCc1ccccc1F`, the activity (percent) result was “inactive”. With `COc1cc(/C=C2/SC(=S)N(Cc3ccccc3)C2=O)cc(OC)c1O`, the activity (percent) result is “inactive”.

For `O=C(COC(=O)c1cccc(Br)c1)Nc1cccc2c1C(=O)c1ccccc1C2=O`, the activity (percent) result was “inactive”. Consider `Oc1ccc(-c2[nH]ncc2-c2nc3ccccc3s2)c(O)c1`, for which the activity (percent) entry was “inactive”.

On to `O=C1c2ccccc2NC(c2ccc(-c3cccc(Cl)c3)o2)N1O` (centres undefined), for which the activity (percent) result is “inactive”.

For the molecule `Cc1ccc(S/C(=N\S(=O)(=O)c2ccc(Cl)cc2)c2ccccc2)cc1`, the activity (percent) entry was “inactive”. For the molecule `Cc1cc(-c2n[nH]c(=S)n2/N=C/C(Br)=C/c2ccccc2)n[nH]1`, the activity (percent) result is “inactive”. In the case of `COC(=O)C1CCN(C(=O)c2cc(=O)[nH]c3ccccc23)CC1`, the activity (percent) entry was “inactive”. As to `CCn1c(O)c(N=NC2=NC(=O)CS2)c2cc(C)ccc21`, the activity (percent) entry was “inactive”. For the molecule `Cc1nn2c(=O)cc(COC(=O)c3ccc(NC(=O)C(C)(C)C)cc3)nc2s1`, the activity (percent) entry was “inactive”.

Take `O=C1Nc2ccc(Br)cc2/C1=N/N=C/C1=C(N2CCOCC2)C(=C\c2ccccc2)/CC1`: the activity (percent) is 31.5% (active). The result for `Oc1ccc(/C=N/Nc2ccc(C(F)(F)F)cn2)cc1O` reads 34.5% (active); that for `COc1ccc(S(=O)(=O)Nc2ccc(O)c(Sc3nc4ccccc4s3)c2)cc1`, “inactive”; that for `CC(C)Cc1nc(Nc2ccc(S(=O)(=O)N3CCCC3)cc2)c2nnn(Cc3ccccc3)c2n1`, “inactive”. In the case of `C#CCOc1ccc(/C=C2/C(=O)ON=C2C)cc1OCC`, the activity (percent) entry was “inactive”.

Take `O=C(O)c1ccc2c(c1)C(=O)N(c1ccc(/C=C/C(=O)c3ccccc3)cc1)C2=O`: the activity (percent) is 32% (active).

For the molecule `Cc1ccc(C)c(Cn2nnc3c(=O)[nH]c(C(=O)Nc4ccc(F)cc4)nc32)c1`, the activity (percent) was 45.5% (active).

As to `CCC(c1nnnn1Cc1ccco1)N(Cc1cc2cc(OC)ccc2[nH]c1=O)C1CCCCC1` (centres undefined), the activity (percent) result was “inactive”.

`Nc1cccc(-c2cc(-c3ccccc3)nc(-c3cccc(N)c3)n2)c1`: the activity (percent) result was “inactive”. Regarding `O=[N+]([O-])c1c(NCCO)cc(Sc2nc3ccccc3s2)c2nonc12`, the activity (percent) result is “inactive”. The result for `CCOC(=O)C1=NN(c2ccc(Cl)cc2)/C(=C/C2=NCCc3cc(OC)c(OC)cc32)S1` reads “inactive”; that for `CCOC(=O)C1CCN(C(c2cc3cc(C)cc(C)c3[nH]c2=O)c2nnnn2C2CCCCC2)CC1` (centres undefined), “inactive”; that for `CCc1nnc(NS(=O)(=O)c2ccc(N=Cc3c(C)[nH]n(-c4ccc(C)cc4)c3=O)cc2)s1`, “inactive”. For `CC(=O)Nc1ccc(S(=O)(=O)Nc2nc(-c3ccc(C(C)(C)C)cc3)cs2)cc1`, the activity (percent) was 51% (active). For `O=C(CCN1CCc2ccccc2C(O)(c2ccccc2)C1)c1ccc2c(c1)OCCO2` (centres undefined), the activity (percent) was 34.5% (active).

Turning to `Cc1nn(C(C)C(=O)N2CCOCC2)c(=O)c2nn(-c3ccccc3)c(C)c12` (centres undefined), the activity (percent) entry was “inactive”. Consider `C=C(C)C(=O)O[C@H]1C/C(C)=C\C(=O)/C=C(\C)[C@H](O)[C@@H]2OC(=O)C(=C)[C@@H]21`, for which the activity (percent) entry is “inactive”.

As to `Nc1ccccc1SC(C[N+](=O)[O-])c1ccccc1` (centres undefined), the activity (percent) result is “inactive”. Consider `COc1cc(Br)cc(/C=N/c2ncn[nH]2)c1O`, for which the activity (percent) entry is “inactive”. On to `COCCCNC(=S)N(CCN(C)C)Cc1cc2cc3c(cc2[nH]c1=O)OCCO3`, for which the activity (percent) result is “inactive”. Consider `Brc1ccc(-c2csc(N/N=C/c3cccnc3)n2)cc1`, for which the activity (percent) entry was “inactive”. The result for `S=c1[nH]nc(-c2cccnc2)n1/N=C/C(Cl)=C\c1ccccc1` reads “inactive”. Take `O=C1NC(c2ccc(-c3ccccc3[N+](=O)[O-])o2)C(C(=O)c2ccc(Cl)cc2)C(O)(C(F)(F)F)N1` (centres undefined): the activity (percent) is 38.5% (active). For the molecule `O=C(NCCCc1ccccc1)C1CCC(CNc2c(N3CCCCC3)c(=O)c2=O)CC1` (centres undefined), the activity (percent) entry is “inactive”. Consider `C=CCSc1nc2c(c(=O)[nH]1)C(C(C)C)C(C#N)=C(N)O2` (centres undefined), for which the activity (percent) was 49.5% (active). For `O=C(O)c1ccc2c(=O)n3c(nc2c1)/C(=C/c1ccc(Cl)c([N+](=O)[O-])c1)CC3`, the activity (percent) entry is “inactive”.

As for `c1ccc(C[C@H]2CNCCN2CCC23CC4CC(CC(C4)C2)C3)cc1`, the activity (percent) entry is “inactive”. Consider `Cc1ccsc1/C=N/n1c(=S)[nH]nc(C)c1=O`, for which the activity (percent) result is “inactive”. `O=C(/C=C/c1ccc(Cl)c([N+](=O)[O-])c1)c1cccnc1`: the activity (percent) was 43.5% (active). For `Cc1ccc(NC(=O)c2c(NC(=O)CCC(=O)O)sc3c2CCCCC3)cc1`, the activity (percent) entry was “inactive”. As for `C1=C(N2CCOCC2)/C(=C/c2nc3ccccc3[nH]2)CC1`, the activity (percent) entry is “inactive”. In the case of `COc1ccc(-c2csc(Nc3ccc(O)cc3)n2)cc1`, the activity (percent) entry was “inactive”. The result for `Cc1nc(Nc2ccc(S(=O)(=O)N3CCCC3)cc2)c2nnn(Cc3ccccc3)c2n1` reads “inactive”; that for `Cc1ccc(SC(CC(=O)c2ccc(C(C)(C)C)cc2)C(=O)O)cc1` (centres undefined), “inactive”; that for `COc1ccc2c(c1OC)C(=O)OC2Nc1nc(-c2ccccc2)cs1` (centres undefined), “inactive”. As to `O=C(O)C(c1ccccc1)N1C(=O)/C(=C\c2ccc(-c3cccc(Cl)c3)o2)SC1=S` (centres undefined), the activity (percent) result was “inactive”.

In the case of `Cc1ccc(Sc2cc(N3CCOCC3)nc(-c3ccccc3)n2)cc1`, the activity (percent) was 55.5% (active). Consider `O=C(N/N=C/c1ccccc1O)/C(=C/c1ccccc1)CCO`, for which the activity (percent) result was “inactive”.

Consider `COc1cc(/C=C2/C(=O)NN(c3cccc(Cl)c3)C2=O)cc(Br)c1O`, for which the activity (percent) was 28.5% (active). Consider `Cc1ccc(Nc2nc(N)nc(CSc3nnc(C)s3)n2)cc1`, for which the activity (percent) entry is “inactive”. Consider `O=C(/C=C/Sc1ncn[nH]1)c1ccc(Cl)cc1`, for which the activity (percent) is 32.5% (active). Take `CNCC(O)c1ccc(O)c(O)c1` (centres undefined): the activity (percent) result was “inactive”. Turning to `C[C@H](NC(=O)c1nc[nH]c1C(=O)NCC(=O)OC(C)(C)C)c1ccccc1`, the activity (percent) entry is “inactive”.

For `Cc1c(NC(=O)c2coc(=O)c(Br)c2)c(=O)n(-c2ccccc2)n1C`, the activity (percent) result is “inactive”.

Consider `COc1ccc(/C(O)=C2/C(=O)C(=O)N(c3nc(C)c(C)s3)C2c2ccco2)cc1` (centres undefined), for which the activity (percent) result was “inactive”. Turning to `COc1ccc(OC)c(S(=O)(=O)N2CCCC(C(=O)N3CCC(C(N)=O)CC3)C2)c1` (centres undefined), the activity (percent) result is “inactive”. For the molecule `O=C(Nc1ccc(Cl)cc1)OCc1cc(-c2ccccc2)on1`, the activity (percent) result was “inactive”. Consider `COc1cc2c(cc1O)C(SC)=NC(C)(C)C2`, for which the activity (percent) result was “inactive”. The result for `Cc1noc(NS(=O)(=O)c2ccc(N/C=C/C(=O)c3ccccc3)cc2)c1C` reads “inactive”.

As to `C#CCOc1ccc(/C=C2/C(=O)NN(c3ccccc3)C2=O)cc1OC`, the activity (percent) result was “inactive”.

Turning to `Cc1ccc(/C=C2\CCn3c2nc2cc(C(=O)O)ccc2c3=O)c(C)c1`, the activity (percent) was 33% (active).
